# Data as given in the OligoGym collection.
# Target: EAPP
# Assay: pooled miR-30 sensor sort-seq; sequence = guide strand
# Conditions: shRNA
# Further: reference of the scale not given here.
row,Sequence,sensor-assay potency score (higher = more potent)
1,TAGATGATTCACTTTCTCCGGT,0.266
2,AAAGACTTCATCCTTGTCGTAG,-0.0566
3,TTGGTCACCTGTACTGCTCTGT,0.00284
4,TTTCTTCCACATCTGTCTCTGC,-0.196
5,TCATCGTAGTACCTTGTCGGAG,-1.04

# Target: EBNA1BP2
# Assay: as above
# Conditions: shRNA
row,Sequence,sensor-assay potency score (higher = more potent)
1,TATACCGTCGTTTAGCACTGGG,-0.643
2,TAGTCTGCAGCTTCTGTCGAAT,-0.943
3,TTCATCTTCTCTCTTGTTCGTT,0.27
4,TTAGTCTGCAGCTTCTGTCGAA,0.0417
5,TTCTGGATCAACAGCTTTCTGG,-1.11
6,TATTTGACCCTTTCTTGCCAGG,-1.16
7,TCATCTTCTCTCTTGTTCGTTT,-0.122
8,TACATCATCATAGCTCTCCCGA,-0.31
9,ATAGAAACTCATCTCTCGCTGG,0.115
10,ATCAACAGCTTTCTGGTCCTTG,-0.301
11,TTTCTTAATAGCATTCATCATA,-1.2
12,TAGAAACTCATCTCTCGCTGGA,0.612
